Data from PubChem BioAssay (NCATS).
Inconclusive results are not listed. The source made the active and inactive calls. Calls follow the shape of the dose curve; as a rule, active = well fitted inhibition curve with a large enough effect; inconclusive = small, poorly fitted or top-dose-only effect; inactive = flat fitted curve, though single readings scatter.

system: astro; assay: Drug repurposing screens with cells derived from glioblastoma tumor samples (AID 1345199); conditions: viability, ATP luminescence, 48 h; series mostly up to 45.9 µM; activity, negative = cell killing: at the top concentration; also: nearly all actives have a fitted effect of over 40% in size
Procedure: CD133+ cells were isolated from GBM patient biopsies and cultured as neurospheres. Neurospheres from four patients were used to screen the NCATS pharmaceutical collection (NPC) library of approved drugs and bioactive compounds. […] The neurospheres were incubated with drugs for 48 hours in 1536-well format, then assayed with an ATP content cell viability assay. […] These hits were cherry picked to confirm activity in the four original GBM lines screened plus three other slower growing GMB lines (unable to yield enough cells for a full primary screen). Variable activities of the confirmed primary hits in the different GBM patient lines were observed. The patient line 206 responded to the greatest number of compounds and line 923 responded to the least amount of active compounds.
% is scaled to controls: 0 for no effect and ±100 for the full control effect; potency is read from the fitted curve at half-maximal effect.

Compound	activity, negative = cell killing	Potency
CC(C)(C)C(=O)OCOP(=O)(COCCn1cnc2c(N)ncnc21)OCOC(=O)C(C)(C)C	-27.3% (inactive)	–
CNS(=O)(=O)CCc1ccc2[nH]cc(C3CCN(C)CC3)c2c1	-12.1% (inactive)	–
CC(=O)[C@H]1CC[C@H]2[C@@H]3CCC4=CC(=O)CC[C@]4(C)[C@H]3CC[C@]12C	-27.9% (inactive)	–
Nc1ccc(S(=O)(=O)Nc2ccccn2)cc1	-10.9% [at 21.2 µM] (inactive)	–
CCN(C)C(=O)Oc1cccc([C@H](C)N(C)C)c1	-11.5% (inactive)	–
CNC1CCCN(c2c(F)cc3c(=O)c(C(=O)O)cn(C4CC4)c3c2OC)C1 (stereo not given)	0.157% (inactive)	–
Cn1c(=O)c2c(ncn2CC(O)CO)n(C)c1=O (stereo not given)	-3.8% [at 21.2 µM] (inactive)	–
Cc1cccc(Nc2ccncc2S(=O)(=O)NC(=O)NC(C)C)c1	-20.9% [at 21.2 µM] (inactive)	–
Nc1nc(=S)c2[nH]cnc2[nH]1	–	inactive
CNS(=O)(=O)Cc1ccc2[nH]cc(CCN(C)C)c2c1	0.939% (inactive)	–
CCn1cc(C(=O)O)c(=O)c2cc(F)c(N3CCNCC3)cc21	–	inactive
CC[C@H](NC(C)C)[C@H](O)c1ccc(O)c2[nH]c(=O)ccc12	-20.2% (inactive)	–
CO[C@@H]1[C@@H](OC(N)=O)[C@@H](O)[C@H](Oc2ccc3c(O)c(NC(=O)c4ccc(O)c(CC=C(C)C)c4)c(=O)oc3c2C)OC1(C)C	-9.42% [at 21.2 µM] (inactive)	–
COc1ccc(C(=O)CC(=O)c2ccc(C(C)(C)C)cc2)cc1	-13.2% (inactive)	–
Clc1ccccc1CN1CCc2sccc2C1	-13.6% (inactive)	–
COc1nc(N)nc2c1ncn2[C@@H]1O[C@H](CO)[C@@H](O)[C@@H]1O	-14.9% (inactive)	–
CNC(=O)c1cc(Oc2ccc(NC(=O)Nc3ccc(Cl)c(C(F)(F)F)c3)cc2)ccn1	–	11.2 µM (active)
COc1ccc2c(c1)c(CC(=O)OCC(=O)O)c(C)n2C(=O)c1ccc(Cl)cc1	-15.4% (inactive)	–
CC(=O)CC(c1ccccc1)c1c(O)c2ccccc2oc1=O (stereo not given)	–	inactive
Cc1ncc([N+](=O)[O-])n1CCO	-2.47% (inactive)	–

Compound	activity, negative = cell killing	Potency
CCCCOc1ccc(CC(=O)NO)cc1	-21.6% [at 21.2 µM] (inactive)	–
CCC(=O)O[C@]1(C(=O)CCl)[C@@H](C)C[C@H]2[C@@H]3CCC4=CC(=O)C=C[C@]4(C)[C@@]3(F)[C@@H](O)C[C@@]21C	-15.1% (inactive)	–
CCCN[C@H]1CCc2nc(N)sc2C1	-6.2% (inactive)	–
CC(C)(C)NC(=O)[C@H]1CC[C@H]2[C@@H]3CC[C@H]4NC(=O)C=C[C@]4(C)[C@H]3CC[C@]12C	-13.6% [at 21.2 µM] (inactive)	–
C#CCN[C@@H]1CCc2ccccc21	-1.84% (inactive)	–
COc1cc(NS(=O)(=O)c2ccc(N)cc2)nc(OC)n1	-2.81% [at 21.2 µM] (inactive)	–
CC(=O)Oc1ccccc1C(=O)Nc1ncc([N+](=O)[O-])s1	–	5.01 µM (active)
CN(CCOc1ccc(CC2SC(=O)NC2=O)cc1)c1ccccn1 (stereo not given)	-23.3% (inactive)	–
CN1CCN(c2c(F)cc3c(=O)c(C(=O)O)cn4c3c2OCN4C)CC1	-11.5% (inactive)	–
CCn1cc(C(=O)O)c(=O)c2cc(F)c(N3CCN(C)CC3)cc21	-13.3% (inactive)	–
CC1=NN(c2ccccc2)C(=O)C1	-23.8% (inactive)	–
CCCc1cc(C(N)=S)ccn1	-13.7% (inactive)	–
CC(C(=O)O)c1ccc2c(c1)CC(=O)c1ccccc1S2 (stereo not given)	-25.3% (inactive)	–
Cc1nnc(C(=O)NC(C)(C)c2nc(C(=O)NCc3ccc(F)cc3)c(O)c(=O)n2C)o1	-10.9% (inactive)	–
Nc1nc(F)nc2c1ncn2[C@@H]1O[C@H](CO)[C@@H](O)[C@@H]1O	–	inactive
CC(N)C12CC3CC(CC(C3)C1)C2 (stereo not given)	-14.9% (inactive)	–
O=S(=O)(c1cccc2cnccc12)N1CCCNCC1	-12.6% (inactive)	–
O=C(O)c1cccnc1	-11.9% (inactive)	–
Cc1nnc(NS(=O)(=O)c2ccc(N)cc2)s1	-0.0484% (inactive)	–
CNNCc1ccc(C(=O)NC(C)C)cc1	-9.39% (inactive)	–
